Bioassay records: PubChem, National Center for Advancing Translational Sciences (NCATS)
Many of the other results were omitted from the sample, so hits are more common in it than they were.
Lassa entry inh – Lassa virus entry inhibition; Lassa virus pseudotype entry inhibition, cell reporter; Potency, µM (highest dose often 37.9 µM), actives largely listed as inhibitors; actives 1.2% (n = 300,000); AID 540256; calls by dose curve; tested in HEK293 cells; further: nearly all actives have a fitted effect of over 50% in size
CHX counter – counter-screen hit for Shiga toxin inhibitors, cycloheximide; cell reporter, cycloheximide protein synthesis inhibition counterscreen; max response, %; actives 12% (n = 300,000); in the data active means max response mostly above about 13%, no sharp cut-off; inactive means mostly below about 14%; further: read at 38.3 µM for the half of the compounds with a filed dose
Vaccinia Venus – vaccinia inhibition (Venus reporter); Vaccinia virus Venus reporter expression, fluorescence; Potency, µM (highest dose often 36.5 µM), hits mostly inhibitors; actives 0.46% (n = 330,000); AID 720580; calls by dose curve; tested in A549 cells; further: nearly all actives have a fitted effect of over 30% in size
MARV entry inh – Marburg virus entry inhibition. Marburg virus pseudotyped entry inhibition, cell reporter. Potency, µM (doses to about 37.8 µM), hits mostly inhibitors. actives 1.8% (n = 300,000). AID 540276; calls by dose curve; tested in HEK293 cells
Shiga toxin inh – inhibitors of Shiga toxin in Vero cells; inhibition, % at 38.7 µM; Vero cells, Shiga toxin protein synthesis inhibition reporter; actives 9.2% (n = 290,000); in the data active means inhibition mostly above about 28%, no sharp cut-off; inactive means mostly below about 43%
VACV mCherry inh – inhibitors of vaccinia virus infection (mCherry reporter signal). Vaccinia virus mCherry reporter infection, fluorescence. Potency, µM (titrated, usually from 36.5 µM), actives largely listed as inhibitors. actives 0.63% (n = 310,000). AID 720579; calls by dose curve; tested in A549 cells; further: nearly all actives have a fitted effect of over 35% in size
Numbers stand for hits; ! = not confirmed by another sample; [ ] = another dose, or the depositor's remark.

Screening O=C(Cc1cccc(NC(=O)C2CCN(C(=O)C3CCCC3)CC2)c1)Nc1cccc(C(=O)N2CCOCC2)c1 returned Vaccinia Venus inactive and VACV mCherry inh inactive.
Screening Cc1ccc([N+](=O)[O-])c(C(=O)N/N=C/c2cccs2)c1 returned CHX counter 21.8 and Shiga toxin inh inactive.
For COc1ccc(-c2cn3c(n2)sc2cc(C(=O)NCC(C)c4ccccc4)ccc23)cc1 (stereo not given) the results were Lassa entry inh inactive, Vaccinia Venus inactive and VACV mCherry inh inactive.
Screening Cc1cccc(NC(=O)c2cc(-c3c(C)cc(C)cc3O)n[nH]2)c1 returned Lassa entry inh inactive, CHX counter inactive, Vaccinia Venus inactive, MARV entry inh inactive, Shiga toxin inh 51.3 and VACV mCherry inh inactive.
CCCn1cccc(C(=O)Nc2ccc(OC)cc2)c1=O was read as Lassa entry inh inconclusive, CHX counter 22, Vaccinia Venus inactive, MARV entry inh inconclusive, Shiga toxin inh inactive and VACV mCherry inh inactive.
For CC(C)(C)c1ccc(O)c(/C=N\O)c1 the results were Lassa entry inh inactive, CHX counter 18, Vaccinia Venus inconclusive, MARV entry inh inactive, Shiga toxin inh 53 and VACV mCherry inh inactive.
For COCC1CCN(C(=O)c2ccc3oc(C(C)C)nc3c2)C1 (stereo not given) the results were Vaccinia Venus inactive and VACV mCherry inh inactive.
For Fc1ccc2c(c1)-c1nc(-c3ccccc3)cc(-c3ccccc3)c1CO2 the results were Lassa entry inh inactive, Vaccinia Venus inactive, MARV entry inh inactive and VACV mCherry inh inactive.
For CCOC(=O)C1CCN(C(=O)CN(c2ccc3c(c2)OCCO3)S(=O)(=O)c2ccccc2)CC1 the results were Lassa entry inh inconclusive, Vaccinia Venus inactive, MARV entry inh inactive and VACV mCherry inh inactive.
`O=C(c1ccc(Br)cc1)c1cc([N+](=O)[O-])ccc1N1CCCCC1` gave Lassa entry inh inconclusive, CHX counter inactive, MARV entry inh 0.73µM and Shiga toxin inh inactive.
Screening COc1ccc(NC(=O)CSc2cn(CCNC(=O)c3c(F)cccc3F)c3ccccc23)cc1 returned Lassa entry inh inactive, Vaccinia Venus inactive, MARV entry inh inactive and VACV mCherry inh inactive.
`CCOc1ccccc1OCC(=O)Nc1nc2ccccc2[nH]1` gave CHX counter 22, Vaccinia Venus inactive, MARV entry inh inactive, Shiga toxin inh 52 and VACV mCherry inh inactive.
Cc1ccc(SCc2nc(-c3ccccc3)no2)cc1 was read as Lassa entry inh inactive, CHX counter 28, Vaccinia Venus inactive, MARV entry inh inactive and Shiga toxin inh inactive.
COc1ccccc1/C=N/Nc1nc(C)cc(C)n1 was read as Lassa entry inh inactive, CHX counter 34, Vaccinia Venus inactive[7.34 µM], MARV entry inh inactive, Shiga toxin inh 89 and VACV mCherry inh inactive[7.34 µM].
`N=C1c2ccccc2CN1c1ccc(S(=O)(=O)N2CCCCC2)cc1` gave Lassa entry inh inactive, CHX counter inactive, Vaccinia Venus inactive, MARV entry inh inactive, Shiga toxin inh inactive and VACV mCherry inh inactive.
Screening CCc1cc(C(c2ccc(F)cc2)N2CCOCC2)c(NC(=O)c2ccccc2)s1 (stereo not given) returned Lassa entry inh inconclusive, CHX counter inactive, Vaccinia Venus inactive, MARV entry inh inactive, Shiga toxin inh inactive and VACV mCherry inh inactive.
Screening Oc1c(C=C2N=c3ccccc3=N2)sc(=S)n1C1CCCC1 returned Lassa entry inh inactive, CHX counter 19.0, Vaccinia Venus inactive, MARV entry inh inactive, Shiga toxin inh inactive and VACV mCherry inh inactive.
Screening COc1ccc(CCNc2nc3cc(OC)c(OC)cc3c3nc(-c4cccnc4)nn23)cc1OC returned Vaccinia Venus inactive, MARV entry inh inactive and VACV mCherry inh inactive.
CCc1cccc(NC(=O)CN(C)S(=O)(=O)c2cccs2)c1 was read as Lassa entry inh inactive, CHX counter 23.9, Vaccinia Venus inactive, MARV entry inh inactive, Shiga toxin inh 71.2 and VACV mCherry inh inactive.
For Cc1nc(C(C)NC(=O)c2cc(COc3ccc(F)c(F)c3)on2)cs1 (stereo not given) the results were CHX counter 18 and Shiga toxin inh inactive.
O=C(NCCc1ccc(C(F)(F)F)cc1)C1CCC(=O)N(CCCN2CCCC2=O)C1 (stereo not given) was read as CHX counter 12 and Shiga toxin inh inactive.
CN(C)c1nc2ccccc2n(C)c1=O was read as Lassa entry inh inactive, CHX counter inactive, Vaccinia Venus inactive, MARV entry inh inactive, Shiga toxin inh inactive and VACV mCherry inh inactive.
